Here are results for 12 compounds from PubChem BioAssay.

Experiment [1] relates to XIP peptide (Xip251-270) binding. In words: small-molecule binders of XIP peptide, primary screen, biochemical, small-molecule microarray, fluorescence 635/667 nm, 0.1 µg/mL protein (AID 1182). Conditions: fluorescent protein binding, 635 nm, higher = more signal, called active from +8 up or from −8 down.
The subject of another experiment is XIP peptide (Xip251-270). In words: small-molecule binders of XIP peptide, primary screen, biochemical, small-molecule microarray, fluorescence 635/667 nm, 0.5 µg/mL protein (AID 1183). Conditions: small-molecule microarray binding, fluorescence 635 nm; higher = more signal.
The nature of experiment [2]: Plasmodium falciparum growth inhibition, primary screen, strain 3D7, DAPI fluorescence, 100 nL (AID 1184).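 Further: parasites grown inside human red blood cells in medium with human serum.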 Conditions: P. falciparum 3D7 growth, 3 d, higher = more signal.
For experiment [3], the target named is Homeobox protein Hox-A13 (Mus musculus) (UniProt Q62424). Put plainly: inhibitors of HoxA13-DNA binding, primary screen, biochemical, fluorescence polarization, labeled oligonucleotide (AID 1185). Conditions: 15 min, higher = more signal, called active from +8 up or from −8 down. A general note: In fluorescence polarisation assays a small probe gives low polarisation when free and higher when bound to something large.

The nature of experiment [4]: inhibitors of hydroxyurea-induced Chk1 phosphorylation, primary screen, imaging, HeLa, phospho-Chk1 antibody, percent positive cells (AID 1186). The following applies: hydroxyurea-induced phospho-Chk1 immunofluorescence imaging, higher = more signal.
Experiment [5] is described as follows: inhibitors of hydroxyurea-induced Chk1 phosphorylation, primary screen, imaging, HeLa, phospho-Chk1 nuclear intensity (AID 1187). The following applies: hydroxyurea-induced phospho-Chk1 immunofluorescence imaging, higher = more signal.

“And” between values parts separate entries of the source, which are not always exact repeats. Equal values may be shown once. The source made the active and inactive calls. Unless noted, how the calls were made is not given here.

Chain of Homeobox protein Hox-A13 (Mus musculus) (Q62424 whole entry, looked up): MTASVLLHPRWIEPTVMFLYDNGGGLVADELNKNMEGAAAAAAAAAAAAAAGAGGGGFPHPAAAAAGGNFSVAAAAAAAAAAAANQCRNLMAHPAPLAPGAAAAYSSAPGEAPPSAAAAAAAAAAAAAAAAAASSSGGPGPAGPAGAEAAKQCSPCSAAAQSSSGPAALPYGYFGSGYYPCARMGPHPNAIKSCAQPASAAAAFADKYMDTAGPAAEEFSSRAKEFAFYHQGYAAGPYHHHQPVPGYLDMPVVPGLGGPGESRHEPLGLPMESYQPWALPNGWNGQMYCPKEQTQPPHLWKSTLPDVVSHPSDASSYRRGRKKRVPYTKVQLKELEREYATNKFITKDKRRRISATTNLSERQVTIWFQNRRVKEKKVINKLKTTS

As for `CN1C(=O)C2CC=C([C@H]3Oc4ccccc4S(=O)(=O)N4CCC[C@@H]34)CC2C1=O` (some centres not stated), the composite z-score in experiment [1] was -0.0989 (inactive) and 0.181 (inactive); with XIP peptide (Xip251-270), -0.128 and -1.09. For the same compound, the z-score is -0.292 and -0.542 in experiment [2]; -2 (inactive) and -1.92 (inactive) in experiment [3]; 0.0695 (inactive) and 0.549 (inactive) in experiment [4]; -0.12 (inactive) and 0.575 (inactive) in experiment [5].
`CC(CO)N1C(=O)[C@@H]2C3C(=O)OCCC=C[C@H]3OC23C=CCN(Cc2ccccc2)C(=O)[C@@H]13` (some centres not stated): the composite z-score in experiment [1] was -0.05 (inactive) and 0.127 (inactive); in the experiment with XIP peptide (Xip251-270) it was -0.4 and -0.181. The z-score was -1.1 and -0.233 in experiment [2]; -5.29 (inactive) and -4.45 (inactive) in experiment [3]; -0.769 (inactive) and -0.0621 (inactive) in experiment [4]; -0.426 (inactive) and -0.217 (inactive) in experiment [5].
With `CCOC(=O)c1ccc(NC(=O)O[C@H]2[C@H](OC(=O)Nc3ccccc3)[C@H](OC(=O)Nc3ccccc3)[C@@H](OC)O[C@@H]2CO)cc1`, the composite z-score was 0.706 (inactive) and 1.24 (inactive) in experiment [1]; 0.844 and 0.901 in the experiment with XIP peptide (Xip251-270). Besides, the z-score is -2.51 and -2.22 in experiment [2]; -1.14 (inactive) and -4.8 (inactive) in experiment [3]; 0.143 (inactive) and 0.494 (inactive) in experiment [4]; 0.337 (inactive) and 0.629 (inactive) in experiment [5].
Take `C=CCN(C(=O)C(c1cccs1)N(C(=O)/C=C\C(=O)O)c1ccc(CCO)cc1)C(C)(C)C` (configuration not stated): the composite z-score is 0.356 (inactive) and 1.08 (inactive) in experiment [1]; -0.998 and 0.187 in the experiment on XIP peptide (Xip251-270). Moreover, the z-score is -0.21 and -0.719 in experiment [2]; 0.0682 (inactive) and -0.369 (inactive) in experiment [3]; 0.632 (inactive) and 1.03 (inactive) in experiment [4]; 0.344 (inactive) and 0.743 (inactive) in experiment [5].
On to `O=C1C[C@]2(c3ccc([N+](=O)[O-])cc3)C(=O)N(Cc3ccccc3)c3cc(CO)ccc3[C@H]2N1C1CCCCC1`, for which the composite z-score is -0.182 (inactive) and 0.877 (inactive) in experiment [1]; -0.242 and 0.519 with XIP peptide (Xip251-270). Besides, the z-score was 1.04 and -1.97 in experiment [2]; -1.48 (inactive) and -3.19 (inactive) in experiment [3]; 0.112 (inactive) and -0.427 (inactive) in experiment [4]; 0.357 (inactive) and -0.265 (inactive) in experiment [5].
For `CC(CO)N1C(=O)[C@@H]2C3C(=O)OCCC=C[C@H]3OC23C=CCN(c2ccc(Cl)cc2)C(=O)[C@@H]13` (some centres not stated), the composite z-score in experiment [1] was 0.291 (inactive) and 0.137 (inactive); with XIP peptide (Xip251-270), -0.784 and 0.213. The z-score in experiment [2] was -0.764 and -0.187; in experiment [3] it was -3.34 (inactive) and -6.16 (inactive); in experiment [4], 0.537 (inactive) and -0.0281 (inactive); in experiment [5], 0.654 (inactive) and 0.0058 (inactive).
Take `COC(=O)c1c2oc(c1C(=O)OC)C(=O)N[C@@H](Cc1ccccc1)Cn1cc(nn1)C1(CCCCC1)NC(=O)N[C@H](CO)CC2`: the composite z-score in experiment [1] is 0.398 (inactive) and -0.338 (inactive); in the experiment on XIP peptide (Xip251-270) it was 0.762 and 0.215. Besides, the z-score in experiment [2] is 0.53 and 1.25; in experiment [3], -4.76 (inactive) and -2.08 (inactive); in experiment [4] it was -0.496 (inactive) and 0.267 (inactive); in experiment [5], 0.184 (inactive) and 0.279 (inactive).
Turning to `CC(CO)N1C(=O)[C@@H]2C3C(=O)OCCC=C[C@H]3OC23C=CCN(Cn2nnc4ccccc42)C(=O)[C@@H]13` (some centres not stated), the composite z-score in experiment [1] was 0.287 (inactive) and 0.0057 (inactive); with XIP peptide (Xip251-270) it was 0.699 and 0.41. The z-score in experiment [2] is -0.0355 and 0.986; in experiment [3], -3.43 (inactive) and -5.52 (inactive); in experiment [4] it was 0.787 (inactive) and 0.875 (inactive); in experiment [5], 0.336 (inactive) and 0.749 (inactive).
Consider `COC(=O)[C@@]1(Cc2ccccc2)[C@H]2c3cc(C(=O)N(C)C)n(C[C@H](O)CO)c3C[C@H]2CN1C(=O)c1ccccc1`, for which the composite z-score in experiment [1] is 0.386 (inactive) and -0.28 (inactive); in the experiment on XIP peptide (Xip251-270), -0.0997 and 0.84. Further, the z-score was -0.894 and -0.297 in experiment [2]; -2.22 (inactive) and -4.41 (inactive) in experiment [3]; -0.601 (inactive) and 1.42 (inactive) in experiment [4]; -0.292 (inactive) and 1.06 (inactive) in experiment [5].
Regarding `C=CC[C@@H](O)c1ccc(O)c2ccccc12`, the composite z-score in experiment [1] is 2.01 (inactive) and 0.431 (inactive); in the experiment on XIP peptide (Xip251-270), 0.703 and 0.802. Further, the z-score in experiment [2] was -0.401 and 0.619; in experiment [3], -2.24 (inactive); in experiment [4], 0.024 (inactive) and 0.26 (inactive); in experiment [5], 0.515 (inactive) and 0.183 (inactive).
As for `CCOC(=O)C[C@H]1[C@H](OC(=O)c2ccccc2-c2ccccc2)[C@@H](NC(=O)Cc2ccc(OC)cc2)c2cc(OCCCO)ccc2N1C(=O)c1ccc2ccccc2n1`, the composite z-score is -0.432 (inactive) and 0.387 (inactive) in experiment [1]; -0.398 and 0.0791 in the experiment on XIP peptide (Xip251-270). The z-score in experiment [2] was -0.543 and -0.616; in experiment [3], -1.67 (inactive) and -0.554 (inactive); in experiment [4] it was -0.015 (inactive) and -0.308 (inactive); in experiment [5], 0.0414 (inactive) and -0.162 (inactive).
`CC(CO)N1C(=O)[C@@H]2C3C(=O)OCCC=C[C@H]3OC23C=CCN(c2ccc4ccccc4c2)C(=O)[C@@H]13` (some centres not stated): the composite z-score in experiment [1] is 0.62 (inactive) and -0.143 (inactive); in the experiment with XIP peptide (Xip251-270) it was 0.713 and 0.135. For the same compound, the z-score in experiment [2] is -0.526 and 0.0547; in experiment [3], -6.14 (inactive) and -5.9 (inactive); in experiment [4], -0.437 (inactive) and 0.0615 (inactive); in experiment [5], 0.0032 (inactive) and 0.0969 (inactive).
